Dicer inh – inhibitors of Dicer pre-microRNA processing, primary screen, biochemical, cat-ELCCA, chemiluminescence. AID 1347074, 2019. Endoribonuclease Dicer (Homo sapiens), Q9UPY3. cat-ELCCA pre-miR-21 Dicer processing; hits give high values. z-score at 25 µM. hit rate 6% among 47,000; in the data active means z-score above about 3, passing the limit was not always enough;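 further: plate controls were vehicle for no effect and no enzyme for full effect; higher signal means more uncleaved substrate so more Dicer inhibition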
Target sequence (Q9UPY3 whole entry, looked up): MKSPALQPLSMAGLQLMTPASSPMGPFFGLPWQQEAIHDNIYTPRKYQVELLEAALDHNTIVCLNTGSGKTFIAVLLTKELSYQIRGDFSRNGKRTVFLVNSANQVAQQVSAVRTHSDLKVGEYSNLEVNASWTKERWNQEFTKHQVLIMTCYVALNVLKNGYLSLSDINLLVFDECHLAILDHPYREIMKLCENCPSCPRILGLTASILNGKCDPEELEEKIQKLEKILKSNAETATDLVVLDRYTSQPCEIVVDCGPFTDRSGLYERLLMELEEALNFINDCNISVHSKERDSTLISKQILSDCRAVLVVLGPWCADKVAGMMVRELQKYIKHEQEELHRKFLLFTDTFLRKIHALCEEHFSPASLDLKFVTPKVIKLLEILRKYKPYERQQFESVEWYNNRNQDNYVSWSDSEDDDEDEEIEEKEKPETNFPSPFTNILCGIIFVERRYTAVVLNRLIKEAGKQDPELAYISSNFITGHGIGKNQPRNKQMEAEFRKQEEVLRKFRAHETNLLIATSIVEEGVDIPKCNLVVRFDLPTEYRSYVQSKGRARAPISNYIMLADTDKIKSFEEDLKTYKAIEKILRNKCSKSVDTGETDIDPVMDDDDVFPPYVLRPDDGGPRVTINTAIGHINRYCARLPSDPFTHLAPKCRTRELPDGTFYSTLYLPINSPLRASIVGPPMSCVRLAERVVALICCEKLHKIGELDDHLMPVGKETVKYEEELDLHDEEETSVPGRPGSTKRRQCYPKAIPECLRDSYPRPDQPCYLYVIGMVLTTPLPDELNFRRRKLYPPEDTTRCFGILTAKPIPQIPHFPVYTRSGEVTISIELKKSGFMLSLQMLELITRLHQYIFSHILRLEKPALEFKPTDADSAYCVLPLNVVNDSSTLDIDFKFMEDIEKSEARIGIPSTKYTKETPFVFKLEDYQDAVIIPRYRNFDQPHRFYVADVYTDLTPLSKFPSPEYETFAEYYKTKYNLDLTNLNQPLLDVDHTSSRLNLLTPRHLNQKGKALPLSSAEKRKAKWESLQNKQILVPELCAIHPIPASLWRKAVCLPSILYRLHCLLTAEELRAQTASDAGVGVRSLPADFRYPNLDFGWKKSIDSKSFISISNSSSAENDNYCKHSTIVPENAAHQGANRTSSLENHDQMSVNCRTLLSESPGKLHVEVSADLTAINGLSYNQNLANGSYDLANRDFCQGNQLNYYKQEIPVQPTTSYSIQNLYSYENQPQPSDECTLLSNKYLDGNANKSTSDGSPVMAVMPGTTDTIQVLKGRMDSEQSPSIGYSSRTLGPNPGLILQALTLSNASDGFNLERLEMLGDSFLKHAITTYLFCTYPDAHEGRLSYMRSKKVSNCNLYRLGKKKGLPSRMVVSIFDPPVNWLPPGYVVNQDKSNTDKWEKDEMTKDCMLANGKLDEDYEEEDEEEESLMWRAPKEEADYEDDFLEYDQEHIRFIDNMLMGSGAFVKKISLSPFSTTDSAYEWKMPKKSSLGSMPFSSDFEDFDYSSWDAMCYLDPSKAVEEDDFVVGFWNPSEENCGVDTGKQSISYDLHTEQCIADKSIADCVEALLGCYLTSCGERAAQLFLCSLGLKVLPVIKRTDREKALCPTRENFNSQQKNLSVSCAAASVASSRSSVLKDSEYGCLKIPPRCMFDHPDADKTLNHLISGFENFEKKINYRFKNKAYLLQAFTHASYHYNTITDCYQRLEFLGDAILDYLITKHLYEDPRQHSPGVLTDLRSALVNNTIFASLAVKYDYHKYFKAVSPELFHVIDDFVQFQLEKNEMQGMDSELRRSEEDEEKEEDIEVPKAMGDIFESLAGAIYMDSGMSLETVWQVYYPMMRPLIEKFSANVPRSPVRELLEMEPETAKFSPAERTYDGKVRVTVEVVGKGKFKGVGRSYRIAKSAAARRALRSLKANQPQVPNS
Starred values were filed as active, the others as inactive. The full list was thinned out, with hits kept by preference.

What do the screens show for `COc1ccccc1N1CCN(Cc2ccccc2F)CC1`?
Dicer inh: -1.6

How did Cc1cc(Br)c(NC(=O)C(Cl)(Cl)Cl)c(Br)c1 do in these assays?
Dicer inh: -1.1

What do the screens show for `CC(O)(CS(=O)(=O)c1ccc(F)cc1)C(=O)Nc1ccc(C#N)c(C(F)(F)F)c1` (stereo not given)?
Dicer inh: 0.92

What do the screens show for `O=C1CN=C(c2ccccc2)c2oc3ccccc3c2N1`?
Dicer inh: -1.2

How did COc1ccc(C2SCC(=O)Nc3c2c(=O)[nH]n3C2CCOC(C)(C)C2)cc1 (stereo not given) do in these assays?
Dicer inh: -0.66

Results for O=c1c2ccccc2nc(/C=C/c2ccc([N+](=O)[O-])o2)n1-c1ccccc1Cl ?
Dicer inh: -0.34

How did Clc1ccc(C2NN=C3C4CCN(CC4)C32)cc1Cl (stereo not given) do in these assays?
Dicer inh: 0.36

What do the screens show for `CSc1ccc(CN2CCN(Cc3ccc(Cl)cc3)CC2)cc1`?
Dicer inh: 0.08

Results for O=C1NC(=O)C(O)(c2c[nH]c3ccccc23)C(=O)N1 ?
Dicer inh: 1.1

What do the screens show for `N#CC1=C(SCc2ccccc2)SCNC1=O`?
Dicer inh: -1.4

Results for CCOc1cc(C(F)(F)F)cnc1/C(N)=N/OC(=O)NC ?
Dicer inh: -0.51

How did CC1(C)CN=C(Nc2cccc(C(F)(F)F)c2)S1 do in these assays?
Dicer inh: -1.1

Results for Cc1c(C)c(C)c(CCN)c(C)c1C ?
Dicer inh: -0.29

Results for Cc1cccc(NC2=NCC(C)S2)c1 (stereo not given) ?
Dicer inh: -0.23

Results for Oc1ccc(Br)cc1CN1CCN(Cc2cccc(F)c2)CC1 ?
Dicer inh: 7*

What do the screens show for `COc1ccc(OC)c(C(O)C(C)N)c1` (stereo not given)?
Dicer inh: 0.13

Results for COc1ccc(C2SCC(=O)Nc3c2c(=O)[nH]n3C2CCCC2)cc1OC (stereo not given) ?
Dicer inh: -0.14

How did O=c1c2cc(Br)cc(Br)c2[nH]c(=S)n1-c1ccc2c(c1)OCCO2 do in these assays?
Dicer inh: 2.3

What do the screens show for `CC1(C)CN=C(Nc2ccccc2)S1`?
Dicer inh: 3*

What do the screens show for `C=C1CC2(C)C(=CC1=O)CCC1C2CCC2(C)C1CC[C@]2(C)OC(C)=O` (stereo not given in full)?
Dicer inh: -1.4

What do the screens show for `O=S(=O)(c1ccc(O)cc1)c1ccc(O)cc1`?
Dicer inh: 3.5*

Results for O=C1CCCN1C(=O)c1ccc(F)cc1 ?
Dicer inh: 0.26

Results for Cc1ccccc1NC1=NCC(C)(C)S1 ?
Dicer inh: -0.96

What do the screens show for `C=CCc1cc(C)cc(-n2nc3ccccc3n2)c1O`?
Dicer inh: 1.1

What do the screens show for `CC12CCC(=O)C=C1C=CC1C2CCC2(C)C1CC[C@]2(C)O` (stereo not given in full)?
Dicer inh: -1.2

Results for CN(C)C(=O)Oc1ccc2c(=O)c(Oc3ccccc3Br)c(C(F)(F)F)oc2c1 ?
Dicer inh: 1.6

How did Cc1ccccc1-n1c(/C=C/c2ccc([N+](=O)[O-])o2)nc2ccccc2c1=O do in these assays?
Dicer inh: 5.5*

How did COc1cc2c(=O)n(-c3ccccc3)c(=S)[nH]c2c(OC)c1OC do in these assays?
Dicer inh: -0.35

How did COc1ccccc1CCNCc1ccc2c(c1)OCO2 do in these assays?
Dicer inh: 3.3*

What do the screens show for `Cc1nc2c(Br)cc(Br)cc2c(=O)n1-c1ccc(F)cc1`?
Dicer inh: 0.45

How did Cc1cccc(CNCCc2c[nH]c3ccccc23)c1 do in these assays?
Dicer inh: 0.46

What do the screens show for `C[C@H](N)[C@H](O)c1ccc(O)c(O)c1`?
Dicer inh: 5.6

How did CC1(C)Cc2nc(N3CCCC3)c(C#N)cc2CS1 do in these assays?
Dicer inh: 1.6

Results for Cc1nc2c(Br)cc(Br)cc2c(=O)n1-c1cccc(C(F)(F)F)c1 ?
Dicer inh: -0.26

Results for CCCCCOc1ccc(C2SCC(=O)Nc3c2c(=O)[nH]n3C(C)C)cc1 (stereo not given) ?
Dicer inh: -0.28

How did COc1ccc(O)c(C(C)(C)C)c1 do in these assays?
Dicer inh: 3.8*

What do the screens show for `CC[C@H](C)[C@H]1O[C@]2(C=C[C@@H]1C)C[C@@H]1C[C@@H](C/C=C(\C)C(O[C@H]3C[C@H](OC)C(O[C@H]4C[C@H](OC)[C@@H](O)[C@H](C)O4)[C@H](C)O3)[C@@H](C)/C=C/C=C3\CO[C@@H]4[C@H](O)C(C)=C[C@@H](C(=O)O1)[C@]34O)O2` (stereo not given in full)?
Dicer inh: 1.1

How did Cc1ccc(CNCCc2ccc3c(c2)OCO3)cc1 do in these assays?
Dicer inh: -1.6

Results for CCOC(=O)C12C(=O)Oc3ccc(Br)cc3C1C2(CC)C(=O)c1ccccc1 (stereo not given) ?
Dicer inh: 1.4

Results for COc1cccc(CNC2CN3CCC2CC3)c1 (stereo not given) ?
Dicer inh: -2.3

Results for CC(=O)OC1C[C@@H]2CCC3C4CCC(OC(C)=O)C4(C)CCC3C2(C)C/C1=C\c1ccccc1 (stereo not given in full) ?
Dicer inh: -0.32

How did CN(C)C(=O)Oc1ccc(Br)cc1C(=O)Nc1ccc(F)cc1 do in these assays?
Dicer inh: 4.4*

What do the screens show for `O=C1C(=Cc2ccc(Cl)c(Cl)c2)N2CCC1CC2`?
Dicer inh: 0.52

How did CN1[C@H]2C[C@H](OC(=O)[C@H](CO)c3ccccc3)C[C@@H]1[C@@H](O)C2 do in these assays?
Dicer inh: 0.7

What do the screens show for `Cc1cc(C(=O)Nc2ccc(C(C)(C)C)cc2)nn1C(C)(C)C`?
Dicer inh: -0.53

How did O=C(NC(=S)Nc1cc(C(F)(F)F)cc(C(F)(F)F)c1)Oc1ccccc1 do in these assays?
Dicer inh: -1.1

Results for ON=C1CC2CCCC(C1)N2Cc1cccs1 ?
Dicer inh: -0.04

How did Cc1nc2cc(Cl)ccc2c(=O)n1-c1ccc(F)cc1 do in these assays?
Dicer inh: -0.39

Results for CNc1ccc(Br)cc1C(=O)c1ccccc1Cl ?
Dicer inh: -1.3

What do the screens show for `CSc1ccc(CN2CCN(Cc3cc(Br)ccc3O)CC2)cc1`?
Dicer inh: 6.1*

What do the screens show for `CCc1ccccc1-n1c(=S)[nH]c2ccc(C)cc2c1=O`?
Dicer inh: -0.18

Results for CN(C(=O)c1cccs1)c1ccc(Cl)cc1C(=O)c1ccccc1 ?
Dicer inh: -2.4

Results for O=C(NC1CCCCC1)Oc1cc2oc(=O)sc2cc1Cl ?
Dicer inh: 4.1*

How did COc1ccc(Oc2c(C)oc3cc(OC(=O)N(C)C)ccc3c2=O)cc1 do in these assays?
Dicer inh: 0.84

Results for COc1cccc(-n2c(/C=C/c3c[nH]c4ccccc34)nc3ccccc3c2=O)c1 ?
Dicer inh: 3.4*

What do the screens show for `Fc1ccccc1CCNCc1ccc2c(c1)OCO2`?
Dicer inh: 1.5

Results for N#Cc1ccc(NC(=O)c2c(F)cccc2F)cc1C(F)(F)F ?
Dicer inh: 1.3

How did CCN1CCN(c2ncnc3nc[nH]c23)CC1 do in these assays?
Dicer inh: 0.02

How did O=C1CN=C(c2ccc(Cl)cc2)c2oc3ccccc3c2N1 do in these assays?
Dicer inh: 0.52

How did O=C1C(=Cc2ccco2)C(=O)N(c2ccccc2)C(=S)N1c1ccccc1 do in these assays?
Dicer inh: 3.3*

Results for COc1ccc2c(CCN)c[nH]c2c1 ?
Dicer inh: -0.58

Results for COc1ccc2oc3c(c2c1)NC(=O)CN=C3c1ccc(F)cc1 ?
Dicer inh: 3.3*

How did NCCCNc1ccc([N+](=O)[O-])c2cccnc12 do in these assays?
Dicer inh: 0.82

What do the screens show for `COc1ccc(OC(=O)N(C)C)c(CN(C)C)c1`?
Dicer inh: 1.1

What do the screens show for `CCCn1c(C)c(C(=O)OCC)c2cc(O)ccc21`?
Dicer inh: 6.8*

Screens: PubChem, Center for Chemical Genomics, University of Michigan
